This is a sample that favours compounds with a hit; in the whole collection about 8.3% have one here.
HCV inhibitor: blocks hepatitis C virus. Potency, µM (doses to about 41.8 µM), inactives show at the top dose activity change, negative = inhibition, hits mostly inhibitors. Huh7.5.1 HCVcc-Cre infection, luciferase reporter, 44 h. 340,000 tested, 3.4% active. AID 651820; further: potency means the concentration at half of the fitted maximal effect
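Cells seeded at 1,000/well and cultured 4 h, then compounds added followed by HCVcc-Cre virus (~0.5 moi). After 44 h further culture, luciferase substrate was added, plates held 15 min at room temperature, and luminescence read for 15 sec.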
Marburg entry inh: Marburg virus entry inhibition. Marburg virus pseudotyped entry inhibition, cell reporter. Potency, µM (series often up to 37.8 µM), for inactives: at the top dose activity change, negative = inhibition, actives largely listed as inhibitors. 300,000 tested, 1.8% active. AID 540276; calls by dose curve; tested in HEK293 cells; further: potency means the concentration at half of the fitted maximal effect
FBPA Giardia inh: inhibitors of Giardia lamblia fructose-1,6-bisphosphate aldolase; purified Giardia FBPA; Potency, µM (highest dose often 59.6 µM), for inactives: top-dose activity, negative = inhibition, hits mostly inhibitors; 290,000 tested, 0.71% active; further: potency means the concentration at half of the fitted maximal effect; nearly all actives have a fitted effect of over 55% in size
Target sequence (A8B2U2 whole entry, looked up): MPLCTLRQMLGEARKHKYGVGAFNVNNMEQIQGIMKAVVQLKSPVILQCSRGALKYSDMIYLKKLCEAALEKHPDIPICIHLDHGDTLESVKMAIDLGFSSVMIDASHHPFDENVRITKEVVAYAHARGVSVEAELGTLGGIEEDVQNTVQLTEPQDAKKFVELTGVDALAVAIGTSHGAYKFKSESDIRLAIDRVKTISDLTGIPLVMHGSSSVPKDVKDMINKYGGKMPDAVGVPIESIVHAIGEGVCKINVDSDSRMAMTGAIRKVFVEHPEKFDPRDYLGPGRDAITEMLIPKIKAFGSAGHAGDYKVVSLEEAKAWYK
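Giardia FBPA (40 nM reagent) was preincubated 10 min at RT with compound (up to 57.5 uM final), then substrate plus GAPDH/TPI/NAD/arsenate coupling system with diaphorase/resazurin was added; resorufin fluorescence (525/598 nm) was read after 20 min.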
HCMV inh: human cytomegalovirus inhibition | HFF cells, HCMV-luciferase reporter, 72 h; hits give low values | activity change, negative = inhibition, % at 57.5 µM | 410,000 tested, 4.5% active; in the data active means activity change below about -60%; inconclusive means no clear call, values can overlap the other calls; inactive means above about -39%
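Luciferase read-out from HCMV-luciferase-infected HFFs (MOI 1 PFU/cell) 72 h post infection at 37C; compounds added after 16 h cell attachment; activity normalized between buffer-only basal and Salinomycin (10uM) inhibitor controls.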
LASV entry inh: blocks Lassa virus binding to or entry into cells; AID 540256; Potency, µM (top dose mostly 37.9 µM), for the others: at the highest dose activity change, negative = inhibition, usual class: inhibitors; Lassa virus pseudotype entry inhibition, cell reporter; 300,000 tested, 1.2% active; calls by dose curve; tested in HEK293 cells; further: potency means the concentration at half of the fitted maximal effect; nearly all actives have a fitted effect of over 50% in size
FMDV antiviral: blocks foot and mouth disease virus; Potency, µM (top dose mostly 57.9 µM), without a hit: at the highest dose activity change, negative = inhibition, actives largely listed as inhibitors; FMDV antiviral cell-based qHTS; 410,000 tested, 1.2% active; calls by dose curve; tested in HEK293T cells; further: read-out not given here; potency means the concentration at half of the fitted maximal effect; nearly all actives have a fitted effect of over 45% in size
Numbers without * were called inactive; ? = inconclusive; . = no result shown; [ ] = remark or other dose. Unless noted, the call rests on the fitted dose curve; in most records, active means well fitted curve in the direction sought with a large enough effect; inconclusive means small, poorly fitted or top-dose-only effect, or another doubt; inactive means no such curve, though single readings can be large; an effect the other way counts as inactive or inconclusive. On the % scale 0 is the no-effect control and ±100 the full control effect.

SMILES | HCV inhibitor | Marburg entry inh | FBPA Giardia inh | HCMV inh | LASV entry inh | FMDV antiviral
O=C(O)c1cc(-c2cccnc2)nc2ccc(Br)cc12 | 16% | . | -3% | -3 | . | 5%
COC(=O)C(Nc1cc(OC)ccc1OC)(c1cccc(OC)c1)C(Nc1cc(OC)ccc1OC)c1ccc(Br)cc1 (stereo not drawn) | . | . | . | -20 | . | .
COc1ccc(NC(=O)CSc2ncnc3c2cnn3CCc2ccccc2)cc1 | 2% | ? | 7% | 102 | 11µM* | 20%
Cc1cc(N2CCN(c3cccc(C)c3C)CC2)n2cnnc2n1 | . | ? | . | -18 | -29%[46.1 µM] | ?
CCN(CC)S(=O)(=O)c1cc(NC(=O)C2CCN(c3ncnc4sc(C)c(C)c34)CC2)ccc1Cl | 6.3µM* | 3.5µM* | . | -82* | ? | 8.9µM*
Cc1ccc(CNCC(O)(c2ccccc2)c2ccc(Cl)cc2)cc1 (stereo not drawn) | ? | 10µM* | 0% | 0 | -15%[46.1 µM] | -19%
COCCn1c(=O)c(-c2cn(C)c3ccccc23)nc2cnc(Oc3ccc(OC)cc3)nc21 | . | . | -16% | . | . | -8%
Nc1c(Cl)nc(-c2ccccc2)nc1Cl | ? | . | 2% | -72* | . | 22%
Cc1ccc2c(CN3CCN(S(=O)(=O)c4ccc5c(c4)OCCO5)CC3)cc(=O)oc2c1C | 13µM* | ? | -7% | -78* | ? | ?
Cc1cc(SCC(=O)NCc2ccc(Cl)cc2)nc(=O)[nH]1 | . | . | . | 20 | 27%[46.1 µM] | 0%
CC(C)Sc1ncc(Cl)c(C(=O)Nc2nc3ccc(S(C)(=O)=O)cc3s2)n1 | . | -1%[46.1 µM] | . | 21 | 42%[46.1 µM] | 0%
CCC(=O)N1CCc2cc(S(=O)(=O)NC(Cc3ccccc3)C(=O)NCc3cccc(OC)c3)ccc21 (stereo not drawn) | . | -26%[46.1 µM] | . | -2 | ? | 21%
O=C(CN1CCOCC1)N1CC(=O)N2[C@@H](CO)[C@H](c3ccc(Br)cc3)[C@@H]2C1 | . | . | . | -2 | . | .
COc1ccc(CCNC(=O)c2ccc(-c3ccc([N+](=O)[O-])cc3)o2)cc1OC | -25% | ? | -3% | -69* | ? | 18µM*
c1ccc(-c2cn3c4c(sc3n2)CCCC4)cc1 | -8% | 1.1µM* | -19% | ? | ? | -52%
Cc1ccccc1Nc1nc(N)nc(CSc2nc3ccccc3c(=O)n2C)n1 | ? | ? | 3% | -36 | ? | 16µM*
COc1cccc(Cn2c(=O)c(-c3cccc(C#N)c3)nc3cnc(Nc4ccccc4)nc32)c1 | . | . | -4% | . | . | -8%
COc1ccccc1-n1c(SCC(=O)NC2CCS(=O)(=O)C2)nc2cc([N+](=O)[O-])ccc21 (stereo not drawn) | 16% | 4% | -21% | 19 | 2% | -24%
O=C(Nc1ccc(S(=O)(=O)NCCc2ccccc2)cc1)c1ccncc1 | 11µM* | . | . | -20 | . | 21%
CC(=O)Nc1ccc(NC(=O)c2ccc3c(c2)N(Cc2cccc(Cl)c2)C(=O)c2ccccc2S3=O)cc1 (stereo not drawn) | . | . | . | -95* | ? | -22%
Cc1ccc2nc(-c3ccccc3)cc(C(=O)N(C)CC(=O)Nc3ccccc3Br)c2c1 | ? | 11µM* | . | -19 | ? | -15%
Cc1ccccc1C(=O)N1CCC(C(=O)Nc2ccc(C)c(S(=O)(=O)N3CCCCC3)c2)CC1 | 10µM* | . | . | 0 | . | ?
O=C(C1CCC(Cn2c(=O)c3sccc3n(Cc3ccccc3F)c2=O)CC1)N1CCOCC1 (stereo not drawn) | . | . | . | -37 | 1%[46.1 µM] | -16%
Cc1cc(S(=O)(=O)n2ccnc2C(C)C)cc([N+](=O)[O-])c1C | . | -3%[46.1 µM] | . | 5 | ? | -7%
COC(=O)[C@@]1(C=C2c3ccc(F)cc3[C@@H](OC)[C@@H]2C)[C@@H]2Oc3ccccc3[C@@H]21 | . | -17%[14.2 µM] | . | . | . | .
SMILES | HCV inhibitor | Marburg entry inh | FBPA Giardia inh | HCMV inh | LASV entry inh | FMDV antiviral
COc1ccc(NC(=S)N(CCN(C)C)C(C)c2ccco2)cc1 (stereo not drawn) | -3% | ? | 0% | -62* | ? | 27%
Cc1ccc(-n2c3nc(=O)[nH]c(=O)c-3cc3cc([N+](=O)[O-])ccc32)cc1C | 35µM* | ? | ? | -99* | ? | 28µM*
O=C(NC1CCCCCC1)c1cccc(N2CCCC2=O)c1 | 25µM* | ? | 0% | 28 | -25% | 12%
CCOC(=O)N1CCN(c2ccc(S(=O)(=O)N3CCOCC3)cn2)CC1 | 10% | ? | . | -15 | 0% | -6%
CN(C)CCCn1cnc2c(c1=N)C(c1ccccc1)c1ccc3ccccc3c1O2 (stereo not drawn) | 8.9µM* | . | 4% | -98* | . | ?
O=C(Nc1ccc2c(c1)OCCO2)c1cc2sccc2n1Cc1ccccc1 | 11µM* | ? | . | ? | ? | ?
C=CCn1c(=O)n(C2OC(CO)C(O)C2O)c2nc(N)[nH]c(=O)c21 (stereo not drawn) | . | . | 2% | . | . | .
CCOc1ccc(N(CC(=O)Nc2cccc(Cl)c2)S(=O)(=O)c2c(C)noc2C)cc1 | 13µM* | -4% | -6% | 1 | . | ?
COc1ccc(S(=O)(=O)c2c(O)c(C)cc(NS(=O)(=O)c3ccc(Cl)cc3)c2C(C)C)cc1 | . | ? | . | ? | -13%[46.1 µM] | -16%
CN(C)c1ccc(NC(=S)c2ccccn2)cc1 | 11% | 0.82µM* | ? | -91* | 0.89µM* | 2.8µM*
COc1ccccc1NS(=O)(=O)c1cc(NC(=S)Nc2cc(C)cc(C)c2)ccc1Cl | ? | ? | -6% | -82* | -21% | ?
CC[C@]12c3[nH]c4ccc(Cl)cc4c3CCN1C(=O)[C@@H](CC(=O)NCC13CC4CC(CC(C4)C1)C3)C[C@@H]2C(=O)N1CCN(C(=O)c2ccco2)CC1 | ? | . | . | -106* | . | ?
